# According to PubChem BioAssay AID1159580 (chemical genetic matrix, 2015):
# The whole screen tested about 5,500 compounds, of which about 2,000 (36%) were called active. Inconclusive results (about 18%) are left out. The list shows a part of the results. Values without a mark were called inactive. Rule as the data show it: active = normalized growth mostly below about 0.91 (no sharp cut-off); inconclusive = no clear call, values can overlap the other calls; inactive = mostly above about 0.92.
# Assay: chemical genetic growth profiling, strain panel (AID 1159580);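 also: tested at 20 µM; growth read once vehicle control cultures reached saturation at 30 °C; 1 = growth at the plate median or of vehicle wells; lower values mean less growth of the strain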
# Details: growth OD
# [1] = S. cerevisiae deletion strains, locus YGR078C, strain PAC10, stronger effect = lower value
# [2] = S. cerevisiae deletion strains, locus YGR229C, strain SMI1, stronger effect = lower value
# [3] = S. cerevisiae deletion strains, locus YJR075W, strain HOC1, stronger effect = lower value
# [4] = S. cerevisiae deletion strains, locus YNL322C, strain KRE1, stronger effect = lower value
# [5] = S. cerevisiae deletion strains, locus YPL241C, strain CIN2, stronger effect = lower value
structure (smiles),measurement,setting,value
CC(=O)OC1CN2CCC1CC2 (stereo not drawn),normalized growth,"S. cerevisiae deletion strains, locus YAL013W, strain DEP1, stronger effect = lower value",0.997
same,normalized growth,"S. cerevisiae deletion strains, locus YBR021W, strain FUR4, stronger effect = lower value",1.01
same,normalized growth,"S. cerevisiae deletion strains, locus YBR229C, strain ROT2, stronger effect = lower value",0.973
same,normalized growth,"S. cerevisiae deletion strains, locus YCL029C, strain bik1, stronger effect = lower value",0.983
same,normalized growth,"S. cerevisiae deletion strains, locus YDL035C, strain GPR1, stronger effect = lower value",1.02
same,normalized growth,"S. cerevisiae deletion strains, locus YDL074C, strain BRE1, stronger effect = lower value",1.03
same,normalized growth,"S. cerevisiae deletion strains, locus YDL101C, strain DUN1, stronger effect = lower value",0.989
same,normalized growth,"S. cerevisiae deletion strains, locus YDL134C, strain PPH21, stronger effect = lower value",0.988
same,normalized growth,"S. cerevisiae deletion strains, locus YDL185W, strain tfp1, stronger effect = lower value",0.965
same,normalized growth,"S. cerevisiae deletion strains, locus YDL192W, strain arf1, stronger effect = lower value",0.985
same,normalized growth,"S. cerevisiae deletion strains, locus YDR101C, strain arx1, stronger effect = lower value",0.987
same,normalized growth,"S. cerevisiae deletion strains, locus YDR150W, strain NUM1, stronger effect = lower value",0.982
same,normalized growth,"S. cerevisiae deletion strains, locus YDR162C, strain NBP2, stronger effect = lower value",0.991
same,normalized growth,"S. cerevisiae deletion strains, locus YDR318W, strain mcm21, stronger effect = lower value",1
same,normalized growth,"S. cerevisiae deletion strains, locus YDR388W, stronger effect = lower value",0.991
same,normalized growth,"S. cerevisiae deletion strains, locus YDR502C, strain sam2, stronger effect = lower value",0.993
same,normalized growth,"S. cerevisiae deletion strains, locus YEL061C, strain CIN8, stronger effect = lower value",0.995
same,normalized growth,"S. cerevisiae deletion strains, locus YER110C, stronger effect = lower value",0.959
same,normalized growth,"S. cerevisiae deletion strains, locus YER155C, strain BEM2, stronger effect = lower value",1
same,normalized growth,"S. cerevisiae deletion strains, locus YER167W, strain BCK2, stronger effect = lower value",1
same,normalized growth,"S. cerevisiae deletion strains, locus YGL078C, strain dbp3, stronger effect = lower value",0.993
same,normalized growth,"S. cerevisiae deletion strains, locus YGL086W, strain mad1, stronger effect = lower value",0.994
same,normalized growth,"S. cerevisiae deletion strains, locus YGL248W, strain PDE1, stronger effect = lower value",1.01
same,normalized growth,[1],1.01
same,normalized growth,"S. cerevisiae deletion strains, locus YGR135W, strain pre9, stronger effect = lower value",0.995
same,normalized growth,[2],1.01
same,normalized growth,"S. cerevisiae deletion strains, locus YGR252W, strain gcn5, stronger effect = lower value",1.07
same,normalized growth,"S. cerevisiae deletion strains, locus YHR030C, strain SLT2, stronger effect = lower value",1
same,normalized growth,"S. cerevisiae deletion strains, locus YHR079C, strain IRE1 (second series), stronger effect = lower value",0.982
same,normalized growth,"S. cerevisiae deletion strains, locus YHR094C, strain hxt1, stronger effect = lower value",0.985
same,normalized growth,"S. cerevisiae deletion strains, locus YHR129C, strain ARP1, stronger effect = lower value",1
same,normalized growth,"S. cerevisiae deletion strains, locus YHR200W, strain rpn10, stronger effect = lower value",0.985
same,normalized growth,"S. cerevisiae deletion strains, locus YIL066C, strain RNR3, stronger effect = lower value",0.993
same,normalized growth,"S. cerevisiae deletion strains, locus YIL073C, strain SPO22, stronger effect = lower value",0.97
same,normalized growth,"S. cerevisiae deletion strains, locus YIL125W, strain kgd1, stronger effect = lower value",0.982
same,normalized growth,"S. cerevisiae deletion strains, locus YIR030C, strain dcg1, stronger effect = lower value",0.971
same,normalized growth,"S. cerevisiae deletion strains, locus YJL095W, strain BCK1, stronger effect = lower value",1.04
same,normalized growth,"S. cerevisiae deletion strains, locus YJL134W, strain LCB3, stronger effect = lower value",0.987
same,normalized growth,"S. cerevisiae deletion strains, locus YJL168C, strain set2, stronger effect = lower value",0.994
same,normalized growth,"S. cerevisiae deletion strains, locus YJL187C, strain SWE1 (second series), stronger effect = lower value",1.01
same,normalized growth,"S. cerevisiae deletion strains, locus YJR043C, strain POL32, stronger effect = lower value",1.01
same,normalized growth,[3],1.02
same,normalized growth,"S. cerevisiae deletion strains, locus YKL009W, strain mrt4, stronger effect = lower value",0.963
same,normalized growth,"S. cerevisiae deletion strains, locus YKL068W, stronger effect = lower value",0.982
same,normalized growth,"S. cerevisiae deletion strains, locus YKL085W, strain MDH1 (second series), stronger effect = lower value",0.992
same,normalized growth,"S. cerevisiae deletion strains, locus YKL085W, strain MDH1, stronger effect = lower value",0.992
same,normalized growth,"S. cerevisiae deletion strains, locus YKL190W, strain CNB1, stronger effect = lower value",0.997
same,normalized growth,"S. cerevisiae deletion strains, locus YKR001C, strain vps1, stronger effect = lower value",0.981
same,normalized growth,"S. cerevisiae deletion strains, locus YLR039C, strain RIC1, stronger effect = lower value",1
same,normalized growth,"S. cerevisiae deletion strains, locus YLR058C, strain SHM2, stronger effect = lower value",0.986
same,normalized growth,"S. cerevisiae deletion strains, locus YLR102C, strain apc9, stronger effect = lower value",0.982
same,normalized growth,"S. cerevisiae deletion strains, locus YLR262C, strain YPT6, stronger effect = lower value",0.997
same,normalized growth,"S. cerevisiae deletion strains, locus YLR268W, strain sec22, stronger effect = lower value",1.09
same,normalized growth,"S. cerevisiae deletion strains, locus YLR330W, strain CHS5, stronger effect = lower value",0.991
same,normalized growth,"S. cerevisiae deletion strains, locus YLR342W, strain FKS1 (second series), stronger effect = lower value",1.02
same,normalized growth,"S. cerevisiae deletion strains, locus YLR371W, strain rom2, stronger effect = lower value",0.929
same,normalized growth,"S. cerevisiae deletion strains, locus YLR418C, strain cdc73, stronger effect = lower value",1.05
same,normalized growth,"S. cerevisiae deletion strains, locus YML016C, strain PPZ1, stronger effect = lower value",0.981
same,normalized growth,"S. cerevisiae deletion strains, locus YML032C, strain rad52, stronger effect = lower value",1.01
same,normalized growth,"S. cerevisiae deletion strains, locus YML124C, strain tub3, stronger effect = lower value",0.976
same,normalized growth,"S. cerevisiae deletion strains, locus YMR078C, strain ctf18, stronger effect = lower value",0.972
same,normalized growth,"S. cerevisiae deletion strains, locus YMR223W, strain ubp8, stronger effect = lower value",0.995
same,normalized growth,"S. cerevisiae deletion strains, locus YMR263W, strain SAP30, stronger effect = lower value",1.01
same,normalized growth,"S. cerevisiae deletion strains, locus YMR307W, strain GAS1, stronger effect = lower value",1.1
same,normalized growth,"S. cerevisiae deletion strains, locus YNL067W, strain RPL9B, stronger effect = lower value",1.04
same,normalized growth,"S. cerevisiae deletion strains, locus YNL128W, strain TEP1, stronger effect = lower value",0.997
same,normalized growth,"S. cerevisiae deletion strains, locus YNL153C, strain GIM3, stronger effect = lower value",1.01
same,normalized growth,"S. cerevisiae deletion strains, locus YNL233W, strain BNI4, stronger effect = lower value",1.04
same,normalized growth,"S. cerevisiae deletion strains, locus YNL250W, strain rad50, stronger effect = lower value",0.98
same,normalized growth,"S. cerevisiae deletion strains, locus YNL271C, strain bni1, stronger effect = lower value",0.987
same,normalized growth,"S. cerevisiae deletion strains, locus YNL298W, strain CLA4, stronger effect = lower value",0.962
same,normalized growth,"S. cerevisiae deletion strains, locus YNL307C, strain MCK1, stronger effect = lower value",0.988
same,normalized growth,[4],0.995
same,normalized growth,"S. cerevisiae deletion strains, locus YNR052C, strain pop2, stronger effect = lower value",0.989
same,normalized growth,"S. cerevisiae deletion strains, locus YOL006C, strain TOP1, stronger effect = lower value",1.04
same,normalized growth,"S. cerevisiae deletion strains, locus YOL012C, strain htz1",1.28
same,normalized growth,"S. cerevisiae deletion strains, locus YOL147C, strain pex11, stronger effect = lower value",0.989
same,normalized growth,"S. cerevisiae deletion strains, locus YOR061W, strain CKA2, stronger effect = lower value",0.975
same,normalized growth,"S. cerevisiae deletion strains, locus YOR136W, strain idh2, stronger effect = lower value",0.988
same,normalized growth,"S. cerevisiae deletion strains, locus YOR144C, strain elg1, stronger effect = lower value",0.968
same,normalized growth,"S. cerevisiae deletion strains, locus YOR184W, strain ser1, stronger effect = lower value",0.98
same,normalized growth,"S. cerevisiae deletion strains, locus YOR316C, strain cot1, stronger effect = lower value",0.978
same,normalized growth,"S. cerevisiae deletion strains, locus YPL055C, strain LGE1, stronger effect = lower value",1.02
same,normalized growth,[5],0.999
same,normalized growth,"S. cerevisiae deletion strains, locus YPR119W, strain clb2, stronger effect = lower value",0.987
same,normalized growth,"S. cerevisiae deletion strains, locus YPR141C, strain kar3, stronger effect = lower value",0.963
same,normalized growth,"S. cerevisiae deletion strains, locus YPR163C, strain tif3, stronger effect = lower value",0.986
same,normalized growth,"S. cerevisiae deletion strains, locus YPR167C, strain met16, stronger effect = lower value",0.984
same,normalized growth,"S. cerevisiae deletion strains, strain wtn01, stronger effect = lower value",1.01
same,normalized growth,"S. cerevisiae strains, strain wild type, stronger effect = lower value",1.01
O=C(NC(Cc1ccccc1)C(=O)CCl)OCc1ccccc1 (stereo not drawn),normalized growth,"S. cerevisiae deletion strains, locus YAL040C, strain CLN3, stronger effect = lower value",1.03
same,normalized growth,"S. cerevisiae deletion strains, locus YCL061C, strain MRC1 (second series), stronger effect = lower value",0.979
same,normalized growth,"S. cerevisiae deletion strains, locus YDR363W, strain ESC2, stronger effect = lower value",1.02
same,normalized growth,"S. cerevisiae deletion strains, locus YER002W, strain NOP16, stronger effect = lower value",0.549 (active)
same,normalized growth,[1],0.98
same,normalized growth,[2],0.28 (active)
same,normalized growth,[3],0.913
same,normalized growth,"S. cerevisiae deletion strains, locus YNL175C, strain NOP13, stronger effect = lower value",0.707 (active)
same,normalized growth,"S. cerevisiae deletion strains, locus YNL197C, strain WHI3, stronger effect = lower value",0.874 (active)
same,normalized growth,"S. cerevisiae deletion strains, locus YNL224C, strain SQS1, stronger effect = lower value",0.784 (active)
same,normalized growth,[4],0.999
same,normalized growth,"S. cerevisiae deletion strains, locus YOR083W, strain WHI5 (second series), stronger effect = lower value",0.687 (active)
same,normalized growth,[5],0.992
